# From PubChem BioAssay AID651871 (Sanford-Burnham Center for Chemical Genomics, 2012)
# “And” between values parts separate entries of the source, which are not always exact repeats. Equal values may be shown once.
# Test system: HL-1
# Assay: protection of cardiomyocytes from stress damage, SAR follow-up, cell-based, panel, H9c2 and HL-1, ATP luminescence, set 2 (AID 651871);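 further: cells exposed to stressor for 2 h before ATP readout; reference of the scale not given here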
# Details: H9c2/HL-1 cardiomyocytes, 2-deoxyglucose stress, with 2-deoxyglucose, run 6, at 19.8 µM (top of the series)
smiles,measurement,value
COc1ccc2c(c1OC)C(=O)N1c3ccccc3C(=O)N(Cc3cccc(Cl)c3Cl)C21 (stereo unspecified),activity (protection/inhibition),29.6% and 37.4%
